Conditions in all cases: Compound concentration 20.0 uM
For test [1], the target named is Tyrosine-protein kinase ABL1 (Homo sapiens) (UniProt P00519).
In test [2] the target is Bromodomain-containing protein 4 (Homo sapiens) (UniProt O60885).
Test [3] addresses Cyclin-dependent kinase 2 (Homo sapiens) (UniProt P24941).
Test [4] has as its target Casein kinase I isoform delta (Homo sapiens) (UniProt P48730).
Test [5] addresses Glycogen synthase kinase-3 beta (Homo sapiens) (UniProt P49841).
In test [6] the target is Mitogen-activated protein kinase 1 (Homo sapiens) (UniProt P28482).
For test [7], the target named is T1, Aurora kinase A (Homo sapiens) (UniProt O14965).
T1 sequence (whole entry): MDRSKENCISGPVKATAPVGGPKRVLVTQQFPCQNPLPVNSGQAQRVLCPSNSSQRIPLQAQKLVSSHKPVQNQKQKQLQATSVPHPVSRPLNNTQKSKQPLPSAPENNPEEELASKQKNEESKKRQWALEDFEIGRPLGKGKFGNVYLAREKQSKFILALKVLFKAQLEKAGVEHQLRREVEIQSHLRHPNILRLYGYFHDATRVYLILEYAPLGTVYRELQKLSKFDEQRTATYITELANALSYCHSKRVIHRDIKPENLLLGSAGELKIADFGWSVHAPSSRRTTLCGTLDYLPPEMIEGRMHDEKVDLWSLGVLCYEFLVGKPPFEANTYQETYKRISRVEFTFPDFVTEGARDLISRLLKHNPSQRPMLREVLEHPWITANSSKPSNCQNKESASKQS

Test [8] concerns the target T2, Transcription intermediary factor 1-alpha (Homo sapiens) (UniProt O15164).
T2 sequence (whole entry): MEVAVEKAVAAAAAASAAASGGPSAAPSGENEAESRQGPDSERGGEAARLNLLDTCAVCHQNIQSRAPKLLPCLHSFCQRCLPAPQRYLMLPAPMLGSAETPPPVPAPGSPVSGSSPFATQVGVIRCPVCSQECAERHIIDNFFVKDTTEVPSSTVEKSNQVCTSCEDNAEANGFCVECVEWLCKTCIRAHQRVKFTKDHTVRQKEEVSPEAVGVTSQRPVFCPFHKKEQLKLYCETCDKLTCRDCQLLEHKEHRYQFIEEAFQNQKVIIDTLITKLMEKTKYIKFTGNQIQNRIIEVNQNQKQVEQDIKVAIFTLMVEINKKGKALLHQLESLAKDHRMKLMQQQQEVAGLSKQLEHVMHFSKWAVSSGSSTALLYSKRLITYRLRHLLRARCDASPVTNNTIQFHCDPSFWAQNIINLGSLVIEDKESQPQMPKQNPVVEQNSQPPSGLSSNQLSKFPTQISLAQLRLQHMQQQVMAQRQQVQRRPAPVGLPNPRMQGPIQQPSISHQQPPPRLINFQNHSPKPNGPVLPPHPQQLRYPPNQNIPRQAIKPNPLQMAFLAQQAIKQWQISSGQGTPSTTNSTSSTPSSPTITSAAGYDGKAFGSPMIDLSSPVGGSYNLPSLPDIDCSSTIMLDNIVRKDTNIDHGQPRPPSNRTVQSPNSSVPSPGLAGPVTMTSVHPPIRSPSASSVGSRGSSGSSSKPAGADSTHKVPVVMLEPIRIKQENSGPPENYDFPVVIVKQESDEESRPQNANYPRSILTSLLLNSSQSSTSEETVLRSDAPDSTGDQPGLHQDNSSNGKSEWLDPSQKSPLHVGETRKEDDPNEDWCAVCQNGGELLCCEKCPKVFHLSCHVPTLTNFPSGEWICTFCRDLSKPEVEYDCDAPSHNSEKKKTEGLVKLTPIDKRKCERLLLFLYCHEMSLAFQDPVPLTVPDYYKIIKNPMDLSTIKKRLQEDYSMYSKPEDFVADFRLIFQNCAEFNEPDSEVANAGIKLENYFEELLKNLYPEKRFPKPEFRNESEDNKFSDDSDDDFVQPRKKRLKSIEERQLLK

Sequence of Mitogen-activated protein kinase 1 (Homo sapiens) (P28482 whole entry): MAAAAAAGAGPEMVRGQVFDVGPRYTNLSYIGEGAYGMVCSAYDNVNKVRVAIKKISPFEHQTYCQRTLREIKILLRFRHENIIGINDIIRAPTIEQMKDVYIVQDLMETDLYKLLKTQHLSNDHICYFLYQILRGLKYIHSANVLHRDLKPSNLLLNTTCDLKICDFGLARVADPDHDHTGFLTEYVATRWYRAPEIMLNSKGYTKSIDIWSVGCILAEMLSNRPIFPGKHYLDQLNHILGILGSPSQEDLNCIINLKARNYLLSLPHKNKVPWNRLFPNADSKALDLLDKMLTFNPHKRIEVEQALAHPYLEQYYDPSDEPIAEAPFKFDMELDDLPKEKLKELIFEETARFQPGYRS
Sequence of Tyrosine-protein kinase ABL1 (Homo sapiens) (P00519 whole entry): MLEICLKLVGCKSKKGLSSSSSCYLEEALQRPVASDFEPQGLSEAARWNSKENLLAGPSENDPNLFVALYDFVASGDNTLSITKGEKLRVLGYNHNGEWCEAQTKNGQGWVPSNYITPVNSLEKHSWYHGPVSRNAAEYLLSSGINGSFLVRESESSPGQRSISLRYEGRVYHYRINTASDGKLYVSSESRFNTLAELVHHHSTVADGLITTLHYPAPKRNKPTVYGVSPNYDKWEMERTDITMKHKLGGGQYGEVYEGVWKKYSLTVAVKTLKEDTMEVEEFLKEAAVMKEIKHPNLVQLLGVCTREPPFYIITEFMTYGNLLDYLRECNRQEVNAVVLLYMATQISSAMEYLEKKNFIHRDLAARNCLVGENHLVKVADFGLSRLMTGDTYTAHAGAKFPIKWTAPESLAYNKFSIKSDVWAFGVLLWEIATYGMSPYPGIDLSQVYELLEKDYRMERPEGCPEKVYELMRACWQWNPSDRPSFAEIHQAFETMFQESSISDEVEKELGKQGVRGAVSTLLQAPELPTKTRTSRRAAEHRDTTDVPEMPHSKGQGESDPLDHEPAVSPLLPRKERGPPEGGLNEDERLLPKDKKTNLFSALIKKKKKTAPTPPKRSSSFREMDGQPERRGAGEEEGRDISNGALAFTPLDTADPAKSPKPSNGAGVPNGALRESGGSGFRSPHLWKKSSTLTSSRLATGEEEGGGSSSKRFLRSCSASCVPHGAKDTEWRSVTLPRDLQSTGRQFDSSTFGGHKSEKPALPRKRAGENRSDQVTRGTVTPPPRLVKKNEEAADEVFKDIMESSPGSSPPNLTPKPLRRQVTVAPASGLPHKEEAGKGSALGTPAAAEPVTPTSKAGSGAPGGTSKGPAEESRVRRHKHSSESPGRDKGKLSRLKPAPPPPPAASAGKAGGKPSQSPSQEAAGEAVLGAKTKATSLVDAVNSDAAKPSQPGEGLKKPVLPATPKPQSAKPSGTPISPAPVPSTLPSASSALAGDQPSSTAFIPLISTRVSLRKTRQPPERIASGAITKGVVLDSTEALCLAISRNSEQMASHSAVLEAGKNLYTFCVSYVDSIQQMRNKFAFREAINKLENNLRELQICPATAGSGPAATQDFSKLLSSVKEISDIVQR
Sequence of Glycogen synthase kinase-3 beta (Homo sapiens) (P49841 whole entry, looked up): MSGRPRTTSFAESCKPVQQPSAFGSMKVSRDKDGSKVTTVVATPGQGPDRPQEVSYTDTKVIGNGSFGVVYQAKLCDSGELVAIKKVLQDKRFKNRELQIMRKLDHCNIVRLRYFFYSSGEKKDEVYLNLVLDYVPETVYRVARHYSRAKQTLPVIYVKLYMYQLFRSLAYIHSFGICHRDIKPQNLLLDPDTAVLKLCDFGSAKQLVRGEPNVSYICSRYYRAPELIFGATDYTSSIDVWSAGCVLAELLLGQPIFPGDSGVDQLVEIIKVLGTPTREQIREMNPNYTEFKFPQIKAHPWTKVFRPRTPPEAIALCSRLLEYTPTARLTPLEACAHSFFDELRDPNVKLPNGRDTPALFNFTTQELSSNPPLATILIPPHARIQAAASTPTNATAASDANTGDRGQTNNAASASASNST
Sequence of Casein kinase I isoform delta (Homo sapiens) (P48730 whole entry, looked up, canonical isoform): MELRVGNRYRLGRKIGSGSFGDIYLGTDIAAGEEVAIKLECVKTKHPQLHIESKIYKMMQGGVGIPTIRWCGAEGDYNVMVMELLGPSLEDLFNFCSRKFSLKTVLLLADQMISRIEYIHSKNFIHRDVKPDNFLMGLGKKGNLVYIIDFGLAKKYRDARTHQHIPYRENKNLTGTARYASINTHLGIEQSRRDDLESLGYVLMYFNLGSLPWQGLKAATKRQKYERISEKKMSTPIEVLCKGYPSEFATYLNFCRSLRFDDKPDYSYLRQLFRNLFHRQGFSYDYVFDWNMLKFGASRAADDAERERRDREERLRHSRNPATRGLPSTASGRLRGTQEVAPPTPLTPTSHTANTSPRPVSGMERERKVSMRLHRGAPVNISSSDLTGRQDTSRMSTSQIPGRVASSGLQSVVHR

The term ΔTm denotes the shift of the melting midpoint relative to a reference. As to `CCc1nc2c(C)cc(N3CCN(CC(=O)N4CC(O)C4)CC3)cn2c1N(C)c1nc(-c2ccc(F)cc2)c(C#N)s1`, the ΔTm is 0.01 °C in test [1]; 2.78 °C in test [2]; 0.06 °C in test [3]; 0.35 °C in test [4]; -0.27 °C in test [5]; 0.06 °C in test [6]. For the same compound, the ΔTm in test [7] was -2.2 °C; in test [8] it was 0.03 °C.

Regarding `CCc1ccccc1NC(=O)CSC(=O)NNC(=O)[C@H](Cc1c[nH]c2ccccc12)NC(=O)OC(C)(C)C`, the ΔTm in test [1] is 1.95 °C; in test [2], -0.97 °C; in test [3], -0.07 °C; in test [4], 0.05 °C; in test [5] it was 4.75 °C; in test [6], -10.2 °C. Besides, the ΔTm was found to be 3.62 °C in test [7] and 5.76 °C in test [8].

In the case of `C[C@@H](Oc1ccc(CNC(=O)c2cccnc2Oc2ccc3c(c2)OCO3)c(F)c1)C(=O)O`, the ΔTm is 0.69 °C in test [1]; -1.71 °C in test [2]; 0.09 °C in test [3]; -0.5 °C in test [4]; -0.12 °C in test [5]; 0.23 °C in test [6]. Besides, the ΔTm was -1.52 °C in test [7] and -0.05 °C in test [8].

For the compound `CS(=O)(=O)c1ccc(Oc2cc(F)cc(C#N)c2)c2c1[C@H](O)C(F)(F)C2`, the ΔTm was 0.43 °C in test [1]; -2.67 °C in test [2]; 0.56 °C in test [3]; -0.1 °C in test [4]; 0.06 °C in test [5]; 0.15 °C in test [6]. The ΔTm in test [7] is -1.44 °C; in test [8] it was 0.31 °C.

Turning to `CC#C[C@]1(O)CC[C@H]2[C@@H]3CCC4=CC(=O)CCC4=C3[C@@H](c3ccc(N(C)C)cc3)C[C@@]21C`, the ΔTm in test [1] is 0.11 °C; in test [2] it was -2.39 °C; in test [3] it was -0.02 °C; in test [4], 0.02 °C; in test [5] it was -1.3 °C; in test [6] it was -0.7 °C. The ΔTm is -1.55 °C in test [7] and -0.92 °C in test [8].

Take `CCN(CC)S(=O)(=O)c1cc(Nc2nccc(-c3ccnc(-c4ccc(NC(=O)NC)cc4)c3)n2)ccc1Cl`: the ΔTm was 15.6 °C in test [1]; 0 °C in test [2]; 0 °C in test [3]; 0.81 °C in test [4]; 24.1 °C in test [5]; 0 °C in test [6]. For the same compound, the ΔTm in test [7] and in test [8] was 0 °C in each case.

With `CCCC1O[C@@H]2C[C@H]3[C@@H]4CCC5=CC(=O)C=C[C@]5(C)[C@H]4[C@@H](O)C[C@]3(C)[C@]2(C(=O)CO)O1` (stereo partly drawn), the ΔTm in test [1] was 0.48 °C; in test [2], -1.67 °C; in test [3], 0.01 °C; in test [4] it was -0.03 °C; in test [5] it was -0.4 °C; in test [6], -0.27 °C. The ΔTm is -0.16 °C in test [7] and -0.81 °C in test [8].

Turning to `C[C@H](NC(=O)CCc1nc2ccccc2c(=O)[nH]1)c1ccccc1`, the ΔTm is 0.18 °C in test [1]; 0.84 °C in test [2]; 0.79 °C in test [3]; 0.42 °C in test [4]; -0.21 °C in test [5]; 0.83 °C in test [6]. Also, the ΔTm in test [7] was -1.25 °C; in test [8], 0.31 °C.

Regarding `C=CCc1cccc(CNc2nc3ccccc3n2CCC)c1O`, the ΔTm in test [1] was 0.28 °C; in test [2], -1.55 °C; in test [3], 0.45 °C; in test [4], 0.21 °C; in test [5], 0.95 °C; in test [6] it was 0.22 °C. Besides, the ΔTm in test [7] is -1.56 °C; in test [8] it was 0.59 °C.

With `O=C1C(=O)N(Cc2ccccc2)c2ccc(S(=O)(=O)N3CCC[C@H]3COc3ccc(C(F)(F)F)cc3)cc21`, the ΔTm in test [1] was -0.46 °C; in test [2], -4.2 °C; in test [3], -0.42 °C; in test [4], 0.54 °C; in test [5], -0.32 °C; in test [6] it was -0.63 °C. Also, the ΔTm in test [7] was -1.82 °C; in test [8], -1.21 °C.

As for `CNc1cc(-c2cccc(Cl)c2Cl)nc(N)n1`, the ΔTm is 0.38 °C in test [1]; -2.61 °C in test [2]; 0.11 °C in test [3]; -0.27 °C in test [4]; -0.04 °C in test [5]; 0.22 °C in test [6]. Also, the ΔTm in test [7] is -2.02 °C; in test [8], 0.28 °C.

In the case of `CCn1c(=O)c(C)cn(Cc2nnc(-c3ccc(F)c(O)c3F)s2)c1=O`, the shift in melting temperature (ΔTm) in test [1] is 0.41 °C; in test [2], -1.52 °C; in test [3], -0.07 °C; in test [4] it was 0.26 °C; in test [5], 0 °C; in test [6], -0.2 °C. Besides, the ΔTm in test [7] was -0.34 °C; in test [8] it was -0.63 °C.

Regarding `CS(=O)(=O)c1ccc(Oc2cc(F)cc(C#N)c2)c2c1C(O)C(F)C2` (stereo not drawn), the ΔTm is 0.53 °C in test [1]; -2.49 °C in test [2]; 0.01 °C in test [3]; -0.13 °C in test [4]; -0.04 °C in test [5]; 0.54 °C in test [6]. Also, the ΔTm in test [7] is -2.47 °C; in test [8], -0.39 °C.

Turning to `Cc1nnn(C)c1-c1cnc2c3cc4cnn(C)c4cc3n([C@H](c3ccccc3)C3CCOCC3)c2c1`, the ΔTm in test [1] is 0.34 °C; in test [2] it was 22.9 °C; in test [3], -0.73 °C; in test [4], 0.09 °C; in test [5], -1.29 °C; in test [6], 0.17 °C. Further, the ΔTm was -2.95 °C in test [7] and 0.06 °C in test [8].

Regarding `NC(=O)C(CCCN=C(N)CCl)NC(=O)c1ccccc1` (stereo not drawn), the ΔTm in test [1] was 0.36 °C; in test [2], -3.15 °C; in test [3], 0.18 °C; in test [4], -0.56 °C; in test [5] it was 0.08 °C; in test [6] it was 0.22 °C. Besides, the ΔTm in test [7] is -2.39 °C; in test [8], 1.03 °C.

In the case of `CC(c1cccc2ccccc12)n1cnc2c(=O)[nH]c(Cc3ccccc3)nc21` (stereo not drawn), the ΔTm was 0.22 °C in test [1]; -5.4 °C in test [2]; -0.82 °C in test [3]; 0.84 °C in test [4]; -1 °C in test [5]; -0.16 °C in test [6]. Also, the results for the shift in melting temperature (ΔTm) in test [7] and in test [8] were -3.08 °C and -1.81 °C, respectively.

(Values after ChEMBL document CHEMBL5724796, “Tm Shift (DSF) assay results for EUbOPEN Chemogenomics Library” (2024).)
